HT1080-NT tox: qHTS for induction of synthetic lethality in tumor cells producing 2HG: qHTS for the HT-1080-NT fibrosarcoma cell line; HT-1080-NT fibrosarcoma viability, CellTiter-Glo ATP luminescence, 48 h; Potency, µM (doses to about 46.1 µM), for inactives: top-dose activity, negative = less viability, hits mostly cytotoxic; 360,000 compounds, 1.6% hits;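 further: NT is the 2HG producing partner of a matched IDH1 knockdown line; potency means the concentration at half of the fitted maximal effect; 0% = DMSO-treated cells and -100% = media-only wells without cells; nearly all actives have a fitted effect of over 55% in size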
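Viability by CellTiter-Glo luminescence after 48 h compound exposure at 37C of HT-1080-NT cells (750/well, RPMI, 5% FBS). % activity scaled between DMSO wells and medium-only wells, then curve-fitted and categorized by curve class.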
HT1080 IDH1KD tx: qHTS for induction of synthetic lethality in tumor cells producing 2HG: qHTS for the HT-1080-IDH1KD cell line. 360,000 compounds, 2% hits. HT-1080 IDH1 knockdown viability, ATP luminescence, 48 h. AID 686971, 2013. Potency, µM (top dose mostly 46.1 µM), for the others: top-dose activity, negative = toxicity, hits mostly cytotoxic;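 further: potency means the concentration at half of the fitted maximal effect; 0% = DMSO wells and -100% = cell-free medium wells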
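Knockdown cells (IDH1KD HT-1080) received compounds 2 h after plating at 750 cells/well and were kept 48 h at 37 °C in 5% FBS RPMI. A CellTiter-Glo luminescence read gave % activity for curve fitting.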
TDP1 cell noCPT: qHTS for Inhibitors of human tyrosyl-DNA phosphodiesterase 1 (TDP1): qHTS in cells in absence of CPT | DT40 Tdp1-/- hTDP1 cells, no CPT, ATP luminescence, 48 h | Potency, µM (highest dose often 46.2 µM), for the others: top-dose activity change, negative = growth inhibition, hits mostly inhibitors | 420,000 compounds, 15% hits | AID 686978, 2013; further: potency means the concentration at half of the fitted maximal effect; nearly all actives have a fitted effect of over 55% in size
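DT40 Tdp1-/-;hTDP1 cells, no CPT (DMSO vehicle only), 400 cells/well; compounds pin-transferred; ≥48 hr, 37 °C; CellTiter-Glo 30 min RT dark, luminescence read.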
IL-1B inflam inh: qHTS for Inhibitors of Inflammasome Signaling: IL-1-beta AlphaLISA Primary Screen; THP-1 LPS/ATP IL-1B secretion, AlphaLISA, 16 h; stronger effect = lower value; activity change, % at 57.5 µM; 360,000 compounds, 4.7% hits; in the data active means activity change below about -50%; inconclusive means mostly about -30% to -49%
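THP-1 cells pretreated 1 hr with compounds (up to 57.5 uM final), then stimulated with LPS (250 ng/mL final) plus ATP (1.25 mM final); secreted IL-1B measured by AlphaLISA after 16 hr, decreased signal indicating inhibition.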
TDP1 cell CPT: qHTS for Inhibitors of human tyrosyl-DNA phosphodiesterase 1 (TDP1): qHTS in cells in presence of CPT | 420,000 compounds, 12% hits | AID 686979, 2013 | Potency, µM (highest dose often 46.2 µM), inactives show top-dose activity change, negative = growth inhibition, actives largely listed as inhibitors | chicken DT40 Tdp1-/-;hTDP1 cells + 20 nM CPT, ATP luminescence, 48 h; further: potency means the concentration at half of the fitted maximal effect; nearly all actives have a fitted effect of over 55% in size
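Cell growth measured by CellTiter-Glo luminescence after a minimum 48 h, 37 C compound exposure with 20 nM CPT in Tdp1-knockout DT40 cells stably expressing hTDP1, seeded 400/well; qHTS titration format.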
ALOX12 inh: Primary qHTS assay for inhibitors of human arachidonate 12S-lipoxygenase (ALOX12): Round 2; Polyunsaturated fatty acid lipoxygenase ALOX12 (Homo sapiens), P18054; purified 12hLO, xylenol orange hydroperoxide absorbance; Potency, µM (highest dose often 108 µM), without a hit: at the highest dose activity change, negative = inhibition, most hits filed as inhibitors; 580,000 compounds, 1.1% hits; further: potency means the concentration at half of the fitted maximal effect
Target sequence (P18054 whole entry, looked up): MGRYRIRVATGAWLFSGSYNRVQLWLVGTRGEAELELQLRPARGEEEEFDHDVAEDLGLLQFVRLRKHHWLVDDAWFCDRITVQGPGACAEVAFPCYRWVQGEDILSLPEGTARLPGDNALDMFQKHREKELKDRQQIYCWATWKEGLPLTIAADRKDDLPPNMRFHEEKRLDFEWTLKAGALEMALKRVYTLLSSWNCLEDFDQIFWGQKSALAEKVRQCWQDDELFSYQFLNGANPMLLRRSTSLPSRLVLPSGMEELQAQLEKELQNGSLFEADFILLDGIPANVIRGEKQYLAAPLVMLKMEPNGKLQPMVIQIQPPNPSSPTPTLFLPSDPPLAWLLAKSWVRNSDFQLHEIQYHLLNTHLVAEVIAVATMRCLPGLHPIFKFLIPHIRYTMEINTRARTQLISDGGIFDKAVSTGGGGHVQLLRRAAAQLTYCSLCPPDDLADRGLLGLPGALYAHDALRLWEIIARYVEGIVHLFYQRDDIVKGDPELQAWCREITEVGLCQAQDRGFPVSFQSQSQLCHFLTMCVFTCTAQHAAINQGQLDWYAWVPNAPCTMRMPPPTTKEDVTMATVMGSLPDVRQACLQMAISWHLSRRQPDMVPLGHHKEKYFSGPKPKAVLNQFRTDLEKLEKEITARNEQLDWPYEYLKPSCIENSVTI
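Hydroperoxide product was detected by ferrous iron/xylenol orange as the 573 to 405 nm absorbance ratio. Arachidonic acid at 40 uM (final) was turned over for 30 min at room temperature by 150 nM human 12hLO, pH 7.0 Hepes buffer, after 15 min compound preincubation.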
* hit, by the source's call. This is one part of a sample in which hits are shown more often than they occur. Unless noted, the call rests on the fitted dose curve; in most records, active means well fitted curve in the direction sought with a large enough effect; inconclusive means small, poorly fitted or top-dose-only effect, or another doubt; inactive means no such curve, though single readings can be large; an effect the other way counts as inactive or inconclusive. Unless noted, on the % scale 0 is the no-effect control and ±100 the full control effect.

Screening Cc1ncsc1C(=O)N1CCCC(C(=O)c2ccc3ccccc3c2)C1 (configuration not stated) returned HT1080-NT tox -2.8%, HT1080 IDH1KD tx -4.5%, TDP1 cell noCPT 20.6µM*, IL-1B inflam inh inactive, TDP1 cell CPT 23.1µM* and ALOX12 inh 0.1%.
Screening CCOc1cccc(C(=O)Nc2ccc3oc(-c4ccc(C(C)(C)C)cc4)nc3c2)c1 returned TDP1 cell noCPT 2.91µM*, TDP1 cell CPT inconclusive and ALOX12 inh -12.1%.
For CCOc1ccccc1NC(=O)C(CC(C)C)NC(=O)C1CCC(C)CC1 (configuration not stated) the results were HT1080-NT tox 19.9%, HT1080 IDH1KD tx -0.2%, TDP1 cell noCPT inconclusive, IL-1B inflam inh 10.1, TDP1 cell CPT 18.4µM* and ALOX12 inh -24.2%.
Screening CC1CCN(CCCCOc2ccc(Br)cc2)CC1 returned HT1080-NT tox -6.7%, HT1080 IDH1KD tx -12.1%, TDP1 cell noCPT inconclusive, IL-1B inflam inh -10.0, TDP1 cell CPT inconclusive and ALOX12 inh inconclusive.
Screening COc1ccc(N=C2O/C(=C/c3sc(=S)n(CC4CCCO4)c3O)N=C2C#N)cc1 (configuration not stated) returned HT1080-NT tox 0.0%, HT1080 IDH1KD tx -19.5%, TDP1 cell noCPT 29.1µM*, IL-1B inflam inh -12.2, TDP1 cell CPT inconclusive and ALOX12 inh 456.2%.
For O=S(=O)(c1ccc(-c2ccccc2)cc1)N1CCOCC1 the results were HT1080-NT tox -11.4%, HT1080 IDH1KD tx -1.4%, TDP1 cell noCPT 8.2%, IL-1B inflam inh 18.7, TDP1 cell CPT 4.2% and ALOX12 inh -8.4%.
`Cc1cccc(Cn2cc(S(=O)(=O)c3ccccc3)c(=O)c3cc(F)c(N4CCOCC4)cc32)c1` gave TDP1 cell noCPT 23.1µM*, TDP1 cell CPT 25.9µM* and ALOX12 inh 3.0%.
C=C1C(=O)OC2C1CC/C(C)=C/CCC1(C)OC21 (configuration not stated) was read as TDP1 cell noCPT 2.91µM* and TDP1 cell CPT 2.31µM*.
O=C(COC(=O)C12CC3CC(CC(C3)C1)C2)Nc1ccc([N+](=O)[O-])cc1C(F)(F)F was read as ALOX12 inh 25.0%.
Cc1ccc(-c2c[n+](Cc3ccc(Cl)cc3)c3n2CCC3)cc1 was read as HT1080-NT tox inconclusive, HT1080 IDH1KD tx inconclusive, TDP1 cell noCPT 3.66µM*, IL-1B inflam inh -84.7*, TDP1 cell CPT 4.11µM* and ALOX12 inh 98.0%.
Screening COc1ccc(-c2cc3nc(CCl)[nH]c(=O)c3s2)cc1 returned HT1080-NT tox 16.4µM*, HT1080 IDH1KD tx 16.4µM*, TDP1 cell noCPT 4.11µM*, IL-1B inflam inh -6.1, TDP1 cell CPT 4.61µM* and ALOX12 inh inconclusive.
O=C(c1ccc(Cl)cc1)N1CCC(C(=O)N2CCCc3ccccc32)CC1 was read as HT1080-NT tox 5.5%, HT1080 IDH1KD tx 2.6%, TDP1 cell noCPT -25.1%, IL-1B inflam inh -8.5, TDP1 cell CPT -24.9% and ALOX12 inh 4.4%.
CN(Cc1ccccc1)C(=O)[C@@H]1CCCN1C(=O)[C@@H]1CCCN1C(=O)c1cccc2ccccc12 was read as HT1080-NT tox 13.2%, HT1080 IDH1KD tx 6.1%, TDP1 cell noCPT 18.4µM*, IL-1B inflam inh 12.0, TDP1 cell CPT inconclusive and ALOX12 inh -9.4%.
Screening Cc1ccccc1N(C(=O)c1snc(C(N)=O)c1N)C(C)C(=O)NC1CCCCC1 (configuration not stated) returned HT1080-NT tox 9.2%, HT1080 IDH1KD tx 5.3%, TDP1 cell noCPT -27.9%, IL-1B inflam inh -1.6, TDP1 cell CPT 7.3% and ALOX12 inh -15.3%.
For COC(=O)CN(Cc1cccs1)CC1CCCO1 (configuration not stated) the results were ALOX12 inh -5.5%.
For CCC(=O)NC(c1ccc(OC)cc1)c1cc(Cl)c2cccnc2c1O (configuration not stated) the results were HT1080-NT tox -25.8%, HT1080 IDH1KD tx inconclusive, TDP1 cell noCPT 6.51µM*, IL-1B inflam inh 40.4, TDP1 cell CPT 5.8µM* and ALOX12 inh 3.5%.
`CC(C)NC(=O)Cn1nnc(-c2ccccc2)c1COc1ccc2ccccc2c1` gave HT1080-NT tox -27.4%, HT1080 IDH1KD tx -12.0%, TDP1 cell noCPT inconclusive, IL-1B inflam inh -17.6, TDP1 cell CPT 14.6µM* and ALOX12 inh 6.8%.
CCCNC(=O)Nc1nc2ccccc2s1 was read as HT1080-NT tox 13.2%, HT1080 IDH1KD tx -0.4%, TDP1 cell noCPT 4.0%, IL-1B inflam inh -17.0, TDP1 cell CPT -25.1% and ALOX12 inh 4.2%.
O=[N+]([O-])c1cc(CN2CCCC2)ccc1Sc1ccc(Cl)cc1 was read as HT1080-NT tox -26.2%, HT1080 IDH1KD tx inconclusive, TDP1 cell noCPT 8.2µM*, IL-1B inflam inh -11.9, TDP1 cell CPT 10.3µM* and ALOX12 inh inconclusive.
For CCc1ccc(N2CC(c3noc(-c4cc(Cl)ccc4F)n3)CC2=O)cc1 (configuration not stated) the results were ALOX12 inh 15.9%.
For CC1=C(C(=O)N(C(C)C)C(C)C)CC(CC(=O)NCc2cccs2)C(=O)N1Cc1ccc(C(C)(C)C)cc1 (configuration not stated) the results were HT1080-NT tox inconclusive, HT1080 IDH1KD tx inconclusive, TDP1 cell noCPT 23.1µM*, IL-1B inflam inh -58.8*, TDP1 cell CPT inconclusive and ALOX12 inh -0.7%.
CCNC(=O)CC1C(=O)N(CC)C(=S)N1NC(=O)c1ccc(Cl)cc1 (configuration not stated) was read as HT1080-NT tox 0.3%, HT1080 IDH1KD tx -14.1%, TDP1 cell noCPT 1.9%, IL-1B inflam inh -8.0, TDP1 cell CPT 2.7% and ALOX12 inh -15.8%.
Screening Cn1c(=O)n(Cc2ccccc2)c(=O)c2c1nc(Br)n2CC(=O)c1ccccc1 returned ALOX12 inh -4.2%.
Screening Cc1cc(S(=O)(=O)N2CCCC(C(=O)Nc3ccc(C(=O)O)cc3)C2)ccc1Cl (configuration not stated) returned HT1080-NT tox -12.9%, HT1080 IDH1KD tx -6.1%, TDP1 cell noCPT -9.5%, IL-1B inflam inh 24.8, TDP1 cell CPT 4.6% and ALOX12 inh -2.9%.
For CN1C(=O)Cc2cc(S(=O)(=O)CCC(=O)N3CCN(c4cccc(Cl)c4)CC3)ccc21 the results were TDP1 cell noCPT 8.2µM*, TDP1 cell CPT 20.6µM* and ALOX12 inh -5.2%.
For COc1ccc(S(=O)(=O)N(CC(=O)NC2CC3CCC2C3)c2ccccc2OC)cc1 (configuration not stated) the results were HT1080-NT tox -15.9%, HT1080 IDH1KD tx -18.0%, TDP1 cell noCPT inconclusive, IL-1B inflam inh -5.5, TDP1 cell CPT inconclusive and ALOX12 inh -19.5%.
